Compound activity deposited in PubChem by The Scripps Research Institute Molecular Screening Center.
Sampled rows, rich in hits. Any-hit rate of the full collection: about 3.5%.
MITF inh: blocks human microphthalmia-associated transcription factor. AlphaScreen MITF homodimerization, bead proximity signal. O75030. inhibition, % at 2.6 µM. hit rate 0.91% among 650,000. AID 1259374; in the data active means inhibition above about 50%;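 further: 0% = vehicle wells with protein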
GPR151 activ: activates the human receptor GPR151 | Q8TDV0 | PathHunter beta-arrestin GPR151 cells, luminescence | activation, % at 11.2 µM | hit rate 1% among 650,000 | AID 1508602; in the data active means activation above about 4.9%;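 further: 0% = median of compound wells and 100% = cells with positive control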
Target sequence (Q8TDV0 whole entry, looked up): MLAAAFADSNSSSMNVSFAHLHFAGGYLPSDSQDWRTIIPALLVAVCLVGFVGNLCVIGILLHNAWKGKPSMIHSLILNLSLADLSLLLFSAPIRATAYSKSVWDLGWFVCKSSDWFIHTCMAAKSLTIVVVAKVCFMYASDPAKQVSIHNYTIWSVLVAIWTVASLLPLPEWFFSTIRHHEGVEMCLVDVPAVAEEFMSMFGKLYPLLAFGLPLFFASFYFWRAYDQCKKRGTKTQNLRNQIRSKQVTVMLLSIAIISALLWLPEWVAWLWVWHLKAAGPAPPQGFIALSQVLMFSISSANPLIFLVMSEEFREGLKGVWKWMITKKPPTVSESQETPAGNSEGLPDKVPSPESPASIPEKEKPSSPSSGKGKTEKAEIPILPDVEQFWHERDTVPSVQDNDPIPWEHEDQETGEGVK
FBW7 activator: activators of human E3 ligase FBW7; normalized activity (activation), % at 26.1 µM; hit rate 0.13% among 650,000; AlphaScreen FBW7–phospho-cyclin E peptide binding, activator screen; Q969H0; in the data active means normalized activity above about 1.9%;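 further: purified mutant Fbw7 with reduced substrate affinity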
TEAD-YAP inh: TEAD-YAP interaction inhibition | HEK-TIYL cells, TEAD-Gal4/YAP UAS-luciferase luminescence | inhibition, % at 9.12 µM | hit rate 1.4% among 640,000 | AID 1259422; in the data active means inhibition above about 32%;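 further: 0% = median of test compound wells and 100% = reference inhibitor wells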
* hit, by the source's call.

SMILES	MITF inh	GPR151 activ	FBW7 activator	TEAD-YAP inh
Cc1nc(SC2CC(=O)N(c3ccccc3)C2=O)c(C#N)c(C)c1C (configuration not stated)	12	1	1	57*
O=S(=O)(NN=C1CCCCC1)c1ccccc1	-5	-2	0	-5
CNC(=O)c1ccccc1Nc1cc(Nc2ccc(C(=O)N(C)C)cn2)ncc1C(F)(F)F	-4	-1	0	84*
COc1ccc(C2=NN(C(=O)c3cc(OC)c(OC)c(OC)c3)C(c3ccccc3F)C2)cc1OC (configuration not stated)	8	0	0	42*
COc1ccc(CN2CCN(C(=O)CC(C)C)CC2)c(OC)c1OC	40	0	0	7
COc1cccc(C(=O)NC(c2ccccc2)c2cc(Cl)c3cccnc3c2O)c1 (configuration not stated)	16	-1	0	10
CN1CCN(Cc2cc(Br)c3cccnc3c2O)CC1	89*	1	-1	45*
Fc1ccc(Nc2ccn3ncc(-c4ccsc4)c3n2)cc1Cl	-3	1	2.0*	5
CCN1CCN(CCCN(Cc2ccco2)C(=S)Nc2ccc(C)c(C)c2)CC1	-2	0	-1	4
c1ccc(-c2nc3sc4c(c3c3nncn23)CCC4)cc1	-14	-1	0	-20
CN(Cc1cc([N+](=O)[O-])c2cccnc2c1O)C1CCCCC1	114*	-2	-1	29
O=S(=O)(Nc1ccc(S(=O)(=O)Nc2ccccc2)cc1)c1ccccc1	17	-1	1	3
Cc1cc(C)c(C#N)c(SC/C=C/CSc2nc(C)cc(C)c2C#N)n1	-19	-1	0	-8
c1cn(-c2ccc(Nc3nc4ncnc(Nc5ccc(N6CCOCC6)cc5)c4[nH]3)cc2)cn1	-5	-4	0	31
CCCCCc1nnc(NC(=O)C2CCCO2)s1 (configuration not stated)	-8	-1	0	-52
CC1=C(C(=O)OCc2ccccc2)C(c2cn(-c3ccccc3)nc2-c2ccc(F)cc2)C(C(=O)OCc2ccccc2)=C(C)N1	34	1	1.9*	-9
Cc1cccc(-n2ncc3c(N4CCCCCC4)ncnc32)c1	-4	-5	0	74*
Cc1cc(C(=O)CSc2ccccc2)c(C)n1-c1c(C)n(C)n(-c2ccccc2)c1=O	-2	2	0	19
Oc1ccc(-c2nc(-c3ccc(-c4ccccc4)cc3)c(-c3ccc(-c4ccccc4)cc3)[nH]2)cc1	11	-1	0	9
Cc1cc(/C=C2\C(=N)N3N=C(S(C)(=O)=O)SC3=NC2=O)c(C)n1-c1ccccc1	1	0	0	-2
Fc1ccccc1-c1cnn2c(NCc3ccccn3)ccnc12	-1	0	2.2*	-21
O=C1NC(c2ccc(-c3ccccc3)cc2)Nc2ccccc21 (configuration not stated)	-12	-1	0	40*
CNC(=O)c1ccccc1Nc1cc(Nc2cccc(C)n2)ncc1C(F)(F)F	2	0	0	82*
O=C(NCCN1CCCCC1)c1cccc(CN(C(=O)c2nc3ccc(-c4cn[nH]c4)cc3s2)C2CC2)c1	32	-1	1	4
O=C(N[C@H]1C[C@H]2C(=O)N[C@@H](Cc3ccccc3)C(=O)N2C1)c1cc(Cl)cc(Cl)c1	-9	-1	0	6
SMILES	MITF inh	GPR151 activ	FBW7 activator	TEAD-YAP inh
N#Cc1cc2cc3c(cc2nc1SCC(=O)NCC1CCCO1)OCCO3 (configuration not stated)	5	1	0	55*
O=C(Nc1ccc2oc(-c3cccc4c(Br)cccc34)nc2c1)c1ccccc1[N+](=O)[O-]	2	0	0	43*
CC(=O)Nc1nc(SCC(=O)N2CCCCC2)[nH]c(=O)c1NC(=O)c1ccc(F)cc1	1	-1	0	2
COc1ccc(/C=C2/SC(=Nc3cccc(C)c3)NC2=O)c(OC)c1	-2	1	0	54*
CC(=O)N(C1=C(N(C)C)C(=O)c2ccccc2C1=O)c1ccc(F)c(F)c1	17	-6	0	99*
Fc1cccc(Nc2nc(NCC3CCCO3)c3ccccc3n2)c1 (configuration not stated)	-21	5	0	45*
COc1ccc(CCNc2nc(NC3CCC(O)CC3)nc3c2ncn3-c2ccccc2)cc1 (configuration not stated)	8	1	0	48*
COc1ccccc1CNC(=O)COc1ccccc1	0	4	0	-24
O=[N+]([O-])C1=C(Nc2ccc(Cl)c(Cl)c2)CS(=O)(=O)C1	-5	-1	0	5
COc1ccc(C(F)(F)F)cc1N/C=C(\C#N)C(N)=S	15	0	0	2
CNC(=O)Cn1nc(C(=O)O)c2ccccc2c1=O	-4	-1	0	6
COc1ccccc1C(=O)N/C(=C\c1ccccc1)C(=O)NC(CC(C)C)C(=O)O (configuration not stated)	4	0	0	7
COc1cc(C(=O)Nc2ccccc2C(=O)Nc2ccccc2)cc(OC)c1OC	-8	1	0	53*
Nc1cccc(-c2nc(NCc3nc4ccccc4[nH]3)c3ncn(-c4ccccc4)c3n2)c1	14	-1	0	35*
Cc1nc2c(nnn2Cc2ccccc2)c(=O)n1C	9	-1	0	6
Clc1cccc(-c2cnn3c(N4CCOCC4)ccnc23)c1	18	-2	0	77*
COc1cc(/C=C(\C#N)C(=O)Nc2ccc([N+](=O)[O-])cc2C)ccc1OC(C)=O	0	-1	0	0
COc1cccc(CSc2nc(C)c(CC(=O)N3CCCc4ccccc43)c(=O)[nH]2)c1	13	-1	0	-5
O=C(O)CCCNC(=O)/C(=C\c1ccc(Cl)cc1)NC(=O)c1ccco1	12	-1	0	-12
c1ccc(-c2cnn3c(NCCc4ccccn4)ccnc23)cc1	-22	1	0	57*
CCN(CC)C(=O)C1CCCN(c2nc(NCCCN3CCCC3=O)c3ncn(-c4ccccc4)c3n2)C1 (configuration not stated)	8	3	0	36*
CC(Sc1nnc(N)s1)C(=O)Nc1nccs1 (configuration not stated)	8	2	0	-10
O=C(Nc1cccc(C(F)(F)F)c1)c1cc([N+](=O)[O-])ccc1Cl	22	3	1	52*
CCOC(=O)c1sc2nc(N)c(C#N)c(-c3ccc(OC)c(OC)c3)c2c1N	-4	-1	0	-5
COc1ccc(NC(=O)N(C(C)C)C2CCN(C(C)=O)CC2)c(OC)c1	4	1	0	-4
SMILES	MITF inh	GPR151 activ	FBW7 activator	TEAD-YAP inh
COc1cc(CC(=O)OCC(=O)c2ccc3c(c2)OCCO3)cc(OC)c1OC	-5	2	0	52*
CC(C)c1ccc(OCC(=O)Nc2ncn[nH]2)c(Br)c1	9	-4	0	63*
COc1ccc2c(C)nc(Nc3nc(C)cc(=O)[nH]3)nc2c1	0	0	0	39*
CC(=O)c1cccc(-c2nc(NCc3nc4ccccc4[nH]3)c3ncn(C(C)C)c3n2)c1	-1	2	0	67*
COc1cc(C2c3c(-c4ccccc4)n[nH]c3C(=O)N2c2ccc(Cl)cc2)ccc1O (configuration not stated)	7	1	0	0
CCc1ccc(-c2cc(C(=O)Nn3cnnc3)c3ccccc3n2)cc1	7	-3	0	82*
S=C(NCc1ccco1)N1CCN(Cc2ccccc2)CC1	1	1	0	-5
